Reference: publication PMC5540273 (PLoS ONE, 2017)

Columns and labels:
Settings in all cases: concentration: 1 μM, replicates: in singlicate; n = 1
SRPK2 = test system: SRPK2
SRPK3 = test system: SRPK3
STK16 = test system: STK16
STK33 = test system: STK33
STK35 = test system: STK35
STK36 = test system: STK36
STK39 = test system: STK39
SYK = test system: SYK
SgK110 = test system: SgK110
TAK1 = test system: T1, TAK1
T1 construct: gene MAP3K7
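Also: KINOMEscan kinase panel screen.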

| SMILES | %Inh (SRPK2) [%] | %Inh (SRPK3) [%] | %Inh (STK16) [%] | %Inh (STK33) [%] | %Inh (STK35) [%] | %Inh (STK36) [%] | %Inh (STK39) [%] | %Inh (SYK) [%] | %Inh (SgK110) [%] | %Inh (TAK1) [%] |
| --- | --- | --- | --- | --- | --- | --- | --- | --- | --- | --- |
| O=C1NC(=O)C(c2ccc(Cl)cc2)=C1Nc1cccc(Cl)c1 [SB-317651] | 3 | 8 | 0 | 0 | 0 | 2 | 17 | 0 | 0 | 34 |
| COC(=O)c1cccc(NC(=O)NC2CCN(c3ccnc(Nc4ccc(OC)cc4)n3)C2)c1 (centres unmarked) [GSK1379746] | 28 | 0 | 8 | 0 | 0 | 0 | 5 | 0 | 0 | 0 |
| COc1cc2ncnc(Nc3cccc(Br)c3)c2cc1OC.Cl [GI230329] | 40 | 0 | 0 | 0 | 0 | 0 | 5 | 13 | 17 | 0 |
| Cc1ccc(NC(=O)Nc2ccc(Cl)cc2)cc1-c1ccc(C(=O)Nc2ccncc2)cc1 [GSK1398472] | 0 | 46 | 0 | 0 | 0 | 1 | 0 | 31 | 10 | 0 |
| CC(C)c1ccc(O)cc1Nc1ccnc2ccc(C(F)(F)F)cc12 [GW482059] | 0 | 16 | 0 | 19 | 0 | 0 | 0 | 23 | 0 | 0 |
| Nc1nccc(-c2c(-c3ccc(F)cc3)ncn2C2CCN(Cc3ccccc3)CC2)n1 [SB-219980] | 0 | 0 | 0 | 33 | 79 | 29 | 0 | 0 | 0 | 7 |
| COc1ccc(-c2coc3ccc(-c4nnc(C)o4)cc23)cc1 | 0 | 0 | 21 | 0 | 0 | 13 | 0 | 17 | 52 | 0 |
| O=C(Nc1n[nH]c2nc(-c3cccs3)c(Br)cc12)C1CCCC1 [SB-743341] | 15 | 20 | 23 | 1 | 0 | 1 | 33 | 5 | 18 | 38 |
| Cc1ccc(NC(=O)Nc2ccccc2F)cc1-c1ccc(C(=O)Nc2ccncc2)cc1 [GSK1398477] | 0 | 28 | 11 | 8 | 21 | 6 | 0 | 44 | 0 | 0 |
| COc1nccc(-c2c(-c3ccc(F)cc3)ncn2CCCN2CCOCC2)n1 [SB-282852] | 26 | 23 | 9 | 0 | 0 | 0 | 6 | 0 | 0 | 43 |
| Cn1cnc2c(N)ncnc21 [SKF-97623] | 10 | 18 | 0 | 0 | 19 | 0 | 2 | 0 | 0 | 0 |
| COC(=O)C(NC(=O)NC1CCN(c2ccnc(Nc3ccc(F)cc3)n2)C1)c1ccccc1 (centres unmarked) [GSK1379712] | 0 | 0 | 0 | 0 | 0 | 29 | 0 | 21 | 19 | 12 |
| CN1c2ccc(-c3ccc(C(N)=O)cc3)cc2-c2[nH]ncc2S1(=O)=O | 8 | 0 | 1 | 0 | 12 | 0 | 3 | 26 | 0 | 31 |
| Nc1ncnc2occ(-c3ccc4c(c3)CCN4C(=O)Cc3cc(F)ccc3F)c12 [GSK2645446] | 0 | 0 | 0 | 0 | 0 | 0 | 0 | 0 | 0 | 17 |
| CNc1nc(-c2ccc3c(N)n[nH]c3c2)cc(N2C[C@@H](C(=O)Nc3ccccc3)CC[C@H]2C)n1 [GSK2298859] | 29 | 0 | 13 | 9 | 0 | 0 | 6 | 16 | 0 | 0 |
| Nc1cccc(-c2ccc3c(N)n[nH]c3c2)n1 [GSK2192730] | 0 | 0 | 27 | 0 | 0 | 0 | 1 | 0 | 0 | 43 |

| SMILES | %Inh (SRPK2) [%] | %Inh (SRPK3) [%] | %Inh (STK16) [%] | %Inh (STK33) [%] | %Inh (STK35) [%] | %Inh (STK36) [%] | %Inh (STK39) [%] | %Inh (SYK) [%] | %Inh (SgK110) [%] | %Inh (TAK1) [%] |
| --- | --- | --- | --- | --- | --- | --- | --- | --- | --- | --- |
| CS(=O)(=O)CCNCc1nc(-c2ccc3ncnc(Nc4ccc5c(cnn5Cc5ccccc5)c4)c3c2)cs1.Cl.Cl [GW569716] | 33 | 9 | 0 | 0 | 0 | 0 | 0 | 13 | 0 | 0 |
| Cc1cccc2c(-c3ccncn3)c(-c3ccc(F)cc3)nn12 [GW515532] | 0 | 14 | 0 | 0 | 27 | 0 | 0 | 0 | 0 | 0 |
| Cc1ccc(NC(=O)Nc2ccccc2)cc1-c1ccc(C(=O)Nc2ccncc2)cc1 [GSK1398471] | 0 | 0 | 9 | 0 | 0 | 0 | 3 | 24 | 0 | 0 |
| CC(C)c1cc(-c2ccc3c(N)n[nH]c3c2)nc(N)n1 [GSK2250882] | 0 | 29 | 21 | 0 | 0 | 0 | 0 | 0 | 0 | 1 |
| COC(=O)c1cccc(NC(=O)NC2CCN(c3ccnc(Nc4ccc(F)cc4)n3)C2)c1 (centres unmarked) [GSK1379725] | 0 | 0 | 0 | 0 | 0 | 0 | 1 | 17 | 0 | 0 |
| Cc1c(Cn2c3ccccc3n3c(=O)cc(N4CCOCC4)nc23)cccc1C(F)(F)F [GSK2306394] | 0 | 0 | 11 | 6 | 0 | 0 | 0 | 5 | 0 | 0 |
| Cc1c(Cn2c(C)c(C)n3c(=O)cc(N4CCOCC4)nc23)cccc1C(F)(F)F [GSK2328680] | 45 | 2 | 0 | 65 | 0 | 0 | 0 | 32 | 0 | 0 |
| COC(=O)C(Cc1ccccc1)NC(=O)NC1CCN(c2ccnc(Nc3ccc(F)cc3)n2)C1 (centres unmarked) [GSK1379714] | 38 | 0 | 19 | 8 | 0 | 31 | 10 | 34 | 0 | 0 |
| Fc1ccc(-c2nc[nH]c2-c2ccncc2)cc1 [SB-217360] | 0 | 3 | 14 | 1 | 0 | 0 | 0 | 33 | 15 | 0 |
| CNCc1ccc2nc(NC(=O)c3ccc(C(C)(C)C)cc3)cn2c1 | 5 | 0 | 0 | 1 | 0 | 11 | 42 | 2 | 9 | 20 |
| Cl.Cl.Cl.N#Cc1ccc(CCNc2nccc(-c3cccc(CN4CCNCC4)c3)n2)cc1 [GSK2137462] | 0 | 0 | 22 | 100 | 0 | 0 | 0 | 9 | 23 | 4 |
| COc1cccc(CNC(=O)NC2CCN(c3ccnc(Nc4ccc(F)cc4)n3)C2)c1 (centres unmarked) [GSK1379723] | 0 | 16 | 10 | 0 | 5 | 0 | 10 | 18 | 1 | 0 |
| O=C1NC(=O)C(c2ccc(Cl)cc2)=C1Nc1ccc(O)cc1 [SB-340867] | 18 | 0 | 0 | 0 | 0 | 11 | 0 | 4 | 50 | 0 |
| COc1ccc(Nc2nccc(NCCNC(=O)Nc3cc(C)ccc3C)n2)cc1 [GSK1379899] | 0 | 10 | 0 | 0 | 0 | 0 | 0 | 24 | 0 | 0 |
| Cc1ccccc1Cn1ccn2c(=O)cc(N3CCOCC3)nc12 [GSK2269905] | 0 | 0 | 0 | 0 | 0 | 0 | 12 | 23 | 0 | 0 |
| CNc1nc(-c2ccc3c(N)n[nH]c3c2)cc(N2C[C@@H](C(=O)NC3CCCCC3)OC[C@H]2C)n1 [GSK2375584] | 30 | 0 | 16 | 13 | 0 | 22 | 6 | 26 | 0 | 0 |
